From PubChem BioAssay
In the library only some 31% were active in any assay of this set; here they are far more common.
CYP2C9 activ: CYP2C9 (human) activation. recombinant CYP2C9, luciferin-H conversion, luminescence; hits give high values; factor 1 = untreated enzyme, 0 = blocked. activation factor at 5 µM. P11712. 1.4% of 96,000 active;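 active means activation factor of 2 or more for CYP2C9 at a 5 µM dose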;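 further: 0 = sulfaphenazole-blocked wells and 1 = vehicle-only wells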
CYP2C19 inh: blocks human cytochrome P450 2C19 | CYP2C19 Supersomes, luciferin-H EGE luminescence, 30 min | 21% of 96,000 active | inhibition, % at 5 µM;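 active means CYP2C19 inhibition above a set limit at 5 µM in the primary screen, cut at about 50% in these data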;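 further: plate controls were negative control wells for no effect and 2.5 mM tranylcypromine positive control for full effect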
CYP2C19 act: increases human CYP2C19 enzyme activity. P33261. recombinant CYP2C19, luciferin-H EGE luminescence; hits give high values; 0 = fully inhibited enzyme, 1 = untreated enzyme. activation factor at 5 µM. 96,000 tested, under 10 active;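 active means activation factor of at least 2 at 5 µM in the primary screen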;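 further: 0 = wells with 2.5 mM tranylcypromine and 1 = vehicle-only wells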
PLAP activator: activators of human placental alkaline phosphatase; P05187; purified PLAP enzyme, luminescent substrate read-out; hits give high values; activation fold at 20 µM; 1.2% of 96,000 active; AID 696; in the data active means activation fold above about 2
Target sequence (P05187 whole entry, looked up): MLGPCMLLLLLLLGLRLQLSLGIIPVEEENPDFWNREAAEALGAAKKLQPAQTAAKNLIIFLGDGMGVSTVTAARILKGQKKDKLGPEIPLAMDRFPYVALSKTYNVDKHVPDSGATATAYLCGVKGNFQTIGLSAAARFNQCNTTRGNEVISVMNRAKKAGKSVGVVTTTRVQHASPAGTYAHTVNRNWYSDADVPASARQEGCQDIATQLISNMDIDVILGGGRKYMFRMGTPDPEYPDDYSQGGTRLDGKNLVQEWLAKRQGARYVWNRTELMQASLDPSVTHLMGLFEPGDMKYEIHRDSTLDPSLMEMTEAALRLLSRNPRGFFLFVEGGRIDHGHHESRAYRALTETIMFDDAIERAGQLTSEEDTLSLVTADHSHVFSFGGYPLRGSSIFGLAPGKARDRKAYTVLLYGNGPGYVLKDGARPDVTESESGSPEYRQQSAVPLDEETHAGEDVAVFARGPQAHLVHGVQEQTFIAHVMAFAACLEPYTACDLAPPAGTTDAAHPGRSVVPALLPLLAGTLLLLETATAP
CYP2C9 inh: inhibitors of human CYP2C9. CYP2C9 Supersomes, luciferin-H conversion, luminescence. inhibition, % at 5 µM. 20% of 96,000 active. AID 777;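 active means blocking of liver enzyme CYP2C9 beyond about 50% at 5 µM, limit read from the data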
An asterisk follows results filed as active.

`Clc1cccc(Cl)c1CN1CCN(c2ccccc2)CC1` gave CYP2C9 activ 0.6, CYP2C19 inh 95*, CYP2C19 act 0, PLAP activator 0.7 and CYP2C9 inh 38.
`CCCCn1c(O)c(C(C)=Nc2ccc(C(=O)O)cc2)c(=O)[nH]c1=O` gave CYP2C9 activ 1, CYP2C19 inh 1, CYP2C19 act 1, PLAP activator 0.9 and CYP2C9 inh -1.
`CCC(CC)C(=O)NC1CCSC1=O` (centres undefined) gave CYP2C9 activ 1, CYP2C19 inh -4, CYP2C19 act 1, PLAP activator 1 and CYP2C9 inh 2.
Screening Nc1c(C(=O)NCc2ccco2)c2nc3ccccc3nc2n1CCN1CCOCC1 returned CYP2C9 activ 0.4, CYP2C19 inh 35, CYP2C19 act 0.6, PLAP activator 1.9 and CYP2C9 inh 61*.
Screening OCC12COC3c4ccccc4C(OC1)N32 (centres undefined) returned CYP2C9 activ 1, CYP2C19 inh 6, CYP2C19 act 0.9, PLAP activator 1 and CYP2C9 inh -5.
`O=C(CNC(=O)OCc1ccccc1)Nc1ccc(Br)cc1C(=O)c1ccccc1` gave CYP2C9 activ 0.9, CYP2C19 inh 31, CYP2C19 act 0.7, PLAP activator 1 and CYP2C9 inh 13.
For Clc1ccccc1CN1CCN(c2ccccc2)CC1 the results were CYP2C9 activ 0.6, CYP2C19 inh 99*, CYP2C19 act 0, PLAP activator 0.8 and CYP2C9 inh 41.
For COc1ccc2nc(NC(=O)CCc3nc(C4=CCN(C)CC4)no3)sc2c1 the results were CYP2C9 activ 0.2, CYP2C19 inh 36, CYP2C19 act 0.6, PLAP activator 1.3 and CYP2C9 inh 75*.
For CN(C)CCN=Cc1c(O)n(-c2cccc3ccccc23)c(=O)[nH]c1=O the results were CYP2C9 activ 1, CYP2C19 inh 1, CYP2C19 act 1, PLAP activator 0.9 and CYP2C9 inh 1.
`CC(C)NC(C)C(=O)C12CC3CC(CC(C3)C1)C2` (centres undefined) gave CYP2C9 activ 1.1, CYP2C19 inh -16, CYP2C19 act 1.2, PLAP activator 1 and CYP2C9 inh -14.
Screening CC(=NCc1cccnc1)c1c(O)n(-c2ccccc2)c(=O)[nH]c1=O returned CYP2C9 activ 0.8, CYP2C19 inh 57*, CYP2C19 act 0.4, PLAP activator 1 and CYP2C9 inh 17.
For Cc1ccc(S(=O)(=O)Nc2cc(C(=O)N3CCC4(CC3)OCCO4)ccc2N2CCCCC2)cc1 the results were CYP2C9 activ 0.4, CYP2C19 inh 54*, CYP2C19 act 0.5, PLAP activator 1.4 and CYP2C9 inh 63*.
CN(C)C(=O)Oc1ccc(-c2nnco2)cc1 was read as CYP2C9 activ 1.1, CYP2C19 inh 5, CYP2C19 act 1, PLAP activator 1.1 and CYP2C9 inh -8.
O=C(Cn1c(=O)c(C(F)(F)F)nc2ccccc21)N1CCC2(CC1)OCCO2 was read as CYP2C9 activ 1, CYP2C19 inh -10, CYP2C19 act 1.1, PLAP activator 1 and CYP2C9 inh 0.
Screening O=C1NC(=O)[C@]2(Cc3ccccc3N3CCN(c4ccccc4)CC32)C(=O)N1c1ccccc1 (some centres undefined) returned CYP2C9 activ 0.1, CYP2C19 inh 63*, CYP2C19 act 0.4, PLAP activator 1.4 and CYP2C9 inh 91*.
`CCOC(=O)c1ccc(N2C(=O)CC(N3CC=C(c4ccc(F)cc4)CC3)C2=O)cc1` (centres undefined) gave CYP2C9 activ 0.4, CYP2C19 inh 37, CYP2C19 act 0.6, PLAP activator 1.7 and CYP2C9 inh 64*.
`ON1C2CCCCC2N(O)C1c1ccccc1` (centres undefined) gave CYP2C9 activ 0.9, CYP2C19 inh 16, CYP2C19 act 0.8, PLAP activator 1.3 and CYP2C9 inh 6.
Screening O=P(NS(=O)(=O)c1ccccc1)(Oc1ccccc1)Oc1ccccc1 returned CYP2C9 activ 0.3, CYP2C19 inh 0, CYP2C19 act 1, PLAP activator 1.3 and CYP2C9 inh 65*.
Screening CC(O)(CS(=O)(=O)c1ccccc1)C(=O)Nc1ccc(C(F)(F)F)cc1 (centres undefined) returned CYP2C9 activ 0.9, CYP2C19 inh 65*, CYP2C19 act 0.4, PLAP activator 1.2 and CYP2C9 inh 9.
CCN1/C(=C\C=C\C2=[N+](CC)c3ccccc3C2(C)C)C(C)(C)c2ccccc21 was read as CYP2C9 activ 0.3, CYP2C19 inh 92*, CYP2C19 act 0.1, PLAP activator 0.4 and CYP2C9 inh 69*.
CCOC(=O)[C@@]1(C#N)[C@@H]2C=CC(C(N)=O)=CN2[C@@H](C(N)=O)[C@@H]1c1cccc(Cl)c1 was read as CYP2C9 activ 0.4, CYP2C19 inh 39, CYP2C19 act 0.6, PLAP activator 1.4 and CYP2C9 inh 59*.
`CC[N+](CC)(CC)CCCOC(=O)C(O)(c1ccccc1)C1CCCCC1` (centres undefined) gave CYP2C9 activ 1.3, CYP2C19 inh -17, CYP2C19 act 1.2, PLAP activator 0.8 and CYP2C9 inh -33.
Screening CN(C)P(=O)(C(Cl)=C(N1CCCCC1)N1CCCCC1)N(C)C returned CYP2C9 activ 0.8, CYP2C19 inh 69*, CYP2C19 act 0.3, PLAP activator 1.7 and CYP2C9 inh 16.
Screening O=C1NC(=O)N(CCNc2ncc(C(F)(F)F)cc2Cl)C(=O)C1/C=N/OCc1c(F)cccc1Cl (centres undefined) returned CYP2C9 activ 0.5, CYP2C19 inh 19, CYP2C19 act 0.8, PLAP activator 1.1 and CYP2C9 inh 48.
`O=C(CNC(=O)c1ccccc1)Nc1ccc(Br)cc1C(=O)c1ccccc1` gave CYP2C9 activ 0.8, CYP2C19 inh 47, CYP2C19 act 0.5, PLAP activator 0.8 and CYP2C9 inh 22.
Screening CC(=NCC1CCCO1)c1c(O)n(Cc2ccccc2)c(=O)[nH]c1=O (centres undefined) returned CYP2C9 activ 1.1, CYP2C19 inh 14, CYP2C19 act 0.9, PLAP activator 1 and CYP2C9 inh -7.
`CP(C)(=O)CCC(=O)O` gave CYP2C9 activ 1.2, CYP2C19 inh -17, CYP2C19 act 1.2, PLAP activator 0.9 and CYP2C9 inh -21.
Screening CN(C)CC#CCC(O)(c1ccccc1)C1CCCC1 (centres undefined) returned CYP2C9 activ 0.8, CYP2C19 inh 55*, CYP2C19 act 0.5, PLAP activator 0.9 and CYP2C9 inh 20.
For N[C@@H](Cc1c[nH]c2ccccc12)c1nnc(SCc2ccc(Cl)cc2)o1 the results were CYP2C9 activ 0.6, CYP2C19 inh 66*, CYP2C19 act 0.3, PLAP activator 1.8 and CYP2C9 inh 44.
